# Measured values published in PubChem BioAssay (NCI).
# Compounds without any hit were thinned out: in the full panel of roughly 83,000, 20% have a hit.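 In brief: 96-well plates, 48 h treatment, single concentration, percent growth endpoint.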 Values without a mark were called inactive. Calls of active or inactive are those of the source. Rule for the calls: active = growth percent below 10; inactive = the rest.
# System: MDA-MB-468 breast
# Test: NCI-60 one-dose screen, 48 h (100 = growth as untreated, 0 = no growth, -100 = all killed)
# Conditions: 10 µM unless noted
row,SMILES,growth
1,COc1cc(NCCCN)c2ncccc2c1,76%
2,O=C(c1ccc(O)cc1)C1[C@H](c2ccc(Cl)cc2)[C@@H](c2ccccc2)NC12C(=O)Nc1ccc(Cl)cc12 (stereo not given in full),39.4%
3,CN1C(=O)C(C(=O)/C=C/c2ccccc2C(=O)O)C(=O)N(C)C1=O,102%
4,COc1cc(/C=C/C(=O)c2ccc(Cl)cc2)cc(CN2CCCCC2)c1O,93.2%
5,NC(=O)CSSCC(N)=O,105%
6,c1ccc(C(CC2=NCCCN2)c2ccccc2)cc1,102%
7,O=C1CC(=NCC(=O)n2c(-c3ccccc3)nc3ccccc32)NN1,94%
8,COc1ccc(/C(C)=C(\c2ccc(Cl)cc2)c2ccc(OCCN3CCCC3)cc2)cc1F,37.5%
9,COc1ccc(NC(=O)c2nc(-c3cc(OC)c(OC)c(OC)c3)n(-c3cccc4ccccc34)n2)cc1OC,46.4%
10,C#C[C@]1(O)CCC2C3CCc4cc(O)ccc4C3CC[C@@]21C (stereo not given in full),12.1%
11,COc1ccc(COc2cc3oc(=O)c4cc(C(C)O)ccc4c3cc2OC)cc1 (stereo not given),41%
12,COc1ccc(-c2cc(-c3ccc(Cl)cc3)c(C#N)c(=O)n2Cc2ccc(C(=O)Nc3ccccc3N)cc2)cc1,63.8%
13,Cc1ccc2[nH]c(=O)c3c(c2c1)Oc1ncn2nc(-c4ccco4)nc2c1C3c1ccc(Cl)cc1 (stereo not given),96.4%
14,COc1cc(CNS(=O)(=O)c2ccc(C)cc2)ccc1OCc1cn(-c2ccc(Br)cc2)nn1,95.5%
15,O=C(/C(=C/c1ccc([N+](=O)[O-])cc1)SCc1ccc(Cl)cc1)c1ccc(F)cc1,77.2%
16,O=C/C=C/c1ccc([N+](=O)[O-])cc1,108%
17,O=C(Nc1cccc(Oc2nnc(Cl)c3ccccc23)c1)Nc1ccc(Cl)c(C(F)(F)F)c1,-44.8% (active)
18,CCCCn1c(=O)c2c(nc3n2CCCN3CCc2ccc(OCC(=O)NCCN(CC)CC)cc2)n(CCCC)c1=O,43.7%
19,CCOC(=O)c1cc2c(n1Cc1cc(OC)c(OC)c(OC)c1)-c1nc(N)sc1CCC2,35.8%
20,COc1ccc(S(=O)(=O)Nc2cc(Sc3cccc4cccnc34)c(O)c3ccccc23)cc1,-39.6% (active)

row,SMILES,growth
1,CCn1c(-c2cc3c([nH]c4ccccc43)c(-c3cccc(O)c3)n2)n[nH]c1=S,16.1%
2,O=C1C2C(C(=O)N1CC[Se][Se]CCN1C(=O)C3C(C1=O)[C@H]1C=C[C@@H]3C1)[C@H]1C=C[C@@H]2C1 (stereo not given in full),-12.6% (active)
3,COc1ccccc1Nc1nnc(-c2ccc(Cl)cc2)o1,14%
4,CCOc1cccnc1/C=N/NC(N)=S,52.7%
5,CC(=O)c1cc2c(o1)C(=O)c1ccccc1C2=O,-40% (active)
6,Nc1ccc(C(=O)/C=C/c2ccccc2)cc1,87.4%
7,Clc1ccc(-c2cn(-c3ccccc3)c(-c3ccccc3)n2)c(Cl)c1,-61.3% (active)
8,CN1CCN(CCCOc2cccc3nc(Nc4cc(Cl)cc(Cl)c4)ccc23)CC1,-52.6% (active)
9,CC(=O)N1N=C(c2ccc(C(F)(F)F)cc2)CC1c1ccc2c(c1)OCO2 (stereo not given),93.8%
10,COc1ccc2c(O)c(/C=C3\N=Nc4nc(C)ccc43)oc2c1CC1CCNCC1,0.98% (active)
11,O=C(Nc1ccc(F)cc1)c1cc(-c2ccc(F)cc2F)ccc1O,-7.21% (active)
12,C=C1C(=O)O[C@H]2[C@H]1CC/C(CNC(=O)/C=C/c1cccc(OC)c1)=C\CC[C@@]1(C)O[C@@H]21,-36.5% (active)
13,CN1C(=O)N(C)C2C1NN=c1s/c(=C\c3ccc(Br)cc3)c(=O)n12 (stereo not given),10.8%
14,C=C1C(=O)O[C@H]2[C@H]1CC/C(CNC(=O)CCc1ccc(OC)cc1)=C\CC[C@@]1(C)O[C@@H]21,32.1%
15,CNC(=O)c1[nH]cc(-c2ccc(OC)cc2)c1-c1cc(OC)c2c(c1OC)OCO2,97.7%
16,O=S(=O)(Nc1ccc(F)cc1F)c1ccc(-c2cnc(C3CC3)o2)cc1,2.58% (active)
17,CCOC(=O)C1=C(C)n2nc(CC#N)c(C#N)c2NC1c1ccc(Cl)cc1 (stereo not given),117%
18,Cc1ccc(/C=C/C(=O)c2ccc(NC(=O)CSc3nc4c([nH]3)c(=O)n(C)c(=O)n4C)cc2)c(C)c1,34.1%
19,N/C(=N\c1nc2ccccc2s1)NC(=O)Nc1ccccc1Cl,16.6%
20,O=C(CO[N+](=O)[O-])Nc1ccc(C(=O)/C=C/c2ccc3c(c2)OCO3)cc1,91.9%
